FAS TE block: FAS thioesterase (human) inhibition; 0.67% of 360,000 active; recombinant FAS-TE, OMFH fluorogenic substrate, fluorescence endpoint; inhibition, % at 15 µM; AID 602261;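 active means compounds whose normalised, plate-corrected inhibition of enzyme fluorescence in the single-dose primary screen is 50% or more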
Calb FLC: affects C. albicans growth with fluconazole | C. albicans CaCi-2 (fluconazole-resistant clinical isolate) + fluconazole, Alamar Blue growth, 48 h | growth inhibition, % (concentration not given with the values) | 0.57% of 300,000 active | AID 1979;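 active means growth inhibition above about 58% in most replicates, limit read from the data, passing the limit was not always enough; inconclusive means exactly half the replicates above a set limit; inactive means most replicates below a set limit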;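 further: all wells also contain fluconazole at 8 µg/ml as a sub-toxic cotreatment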
NadD block: blocks S. aureus nicotinate mononucleotide adenylyltransferase; inhibition, % at 20 µM; 0.78% of 360,000 active; AID 602399; purified NadD enzyme, colorimetric absorbance read-out; in the data active means inhibition above about 26%
Mot1-301 SUMO: SUMOylation pathway inhibition by Mot1-301 growth rescue | S. cerevisiae Mot1-301 growth rescue, ATP luminescence, 38.5C; percent above DMSO median, 100 means doubled | growth rescue, % at 18.8 µM | 1% of 320,000 active | AID 2716;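 active means every valid replicate shows activation above 250% relative to neutral control wells; inactive means the rest, any valid replicate at or below 250%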
ATG4B inhibitor: inhibitors of human ATG4B cysteine protease; 0.51% of 340,000 active; Q9Y4P1; inhibition, % at 8.33 µM; ATG4B cleavage of LC3-PLA2, NBD-HPC fluorescence, 1 h; in the data active means inhibition above about 40%
Target sequence (Q9Y4P1 whole entry, looked up): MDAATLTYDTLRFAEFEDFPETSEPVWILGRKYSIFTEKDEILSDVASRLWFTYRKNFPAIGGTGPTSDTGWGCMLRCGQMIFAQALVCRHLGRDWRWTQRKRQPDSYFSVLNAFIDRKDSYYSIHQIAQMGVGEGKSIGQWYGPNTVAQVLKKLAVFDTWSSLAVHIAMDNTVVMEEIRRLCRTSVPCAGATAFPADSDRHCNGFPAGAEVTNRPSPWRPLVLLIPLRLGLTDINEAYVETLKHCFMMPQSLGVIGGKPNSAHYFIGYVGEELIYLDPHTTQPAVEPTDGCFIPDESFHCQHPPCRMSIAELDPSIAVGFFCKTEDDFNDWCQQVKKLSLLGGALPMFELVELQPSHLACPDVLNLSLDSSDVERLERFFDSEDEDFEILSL
Yeast Mot1 SUMO: SUMO pathway inhibitors in yeast Mot1-301 growth; shares compounds with Mot1-301 SUMO; growth activity, percent, % at 42 µM; 2,300 tested, under 10 active; S. cerevisiae Mot1-301 galactose growth, ATP luminescence, 24 h; -100 = growth of slx-deleted rescue strain;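 active means Signal drops as the depositor expects, and the fitted half-maximal dose is no more than ten times the top valid tested dose; inconclusive means Poor fit, or a flat curve whose signal drops by 30% to 70%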;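 further: more negative values mean stronger growth rescue toward the control strain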
Numbers stand for hits; i = inactive; ? = inconclusive; nt = no result shown; + = active, no number. Compounds with a hit are over-represented: about 3.1% of the library has one in this group of screens.

SMILES	FAS TE block	Calb FLC	NadD block	Mot1-301 SUMO	ATG4B inhibitor	Yeast Mot1 SUMO
O=C(CN1CCCCC1)Nc1ccc(Br)cc1[N+](=O)[O-]	i	i	i	i	i	nt
O=C(Nc1ccc(F)cc1)c1ccc(CSc2ccccc2)o1	i	i	i	+	i	i
O=C(CCC1CCCN(C(=O)Cc2cccc(F)c2)C1)N1CCN(c2ccccn2)CC1 (configuration not stated)	i	i	i	426.3	i	i
COc1ccccc1-n1nnnc1SCC(=O)Nc1ccc(C)c(N)c1	i	i	i	455.5	i	i
CCn1c(-c2nonc2NC(=O)c2ccccc2)nc2ccccc21	i	i	i	nt	i	nt
CC(=O)N1N=C(c2ccc(C(C)(C)C)cc2)OC1(C)C	i	i	i	535.8	i	i
CCN(C(=S)NCCOC)c1cccc2ccccc12	i	i	i	417.9	i	i
O=C(O)C1CCCN1c1nc(-c2ccc(Cl)c(Cl)c2)cc(C(F)(F)F)n1 (configuration not stated)	i	nt	i	i	i	nt
CN(C)c1ccc(C(CNC(=O)c2ccco2)N2CCCC2)cc1 (configuration not stated)	i	i	i	i	i	nt
COc1cc(C(O)c2nc(-c3ccccc3)cs2)ccc1F (configuration not stated)	i	nt	i	nt	nt	nt
CC(C)C(NC(=O)c1c(F)cccc1F)C(=O)OCN1C(=O)c2ccccc2C1=O (configuration not stated)	i	nt	i	i	i	nt
CSc1ccccc1-n1nnnc1SCC(=O)Nc1ccccc1C	i	i	i	505.9	i	i
Cc1nc2ccccc2c2ncccc12	i	i	i	613.3	i	i
CCCCN(C(=O)C1=COCCO1)c1c(N)n(Cc2ccccc2)c(=O)[nH]c1=O	i	nt	i	521	i	i
COc1ccc(-c2ccc3c(c2)S(=O)(=O)c2cccc(C(=O)NCCOc4ccccc4)c2C3=O)cc1OC	i	nt	i	i	i	nt
O=C(CCCC(=O)N(CC(=O)NC1CCCC1)c1cccc(F)c1)Nc1ccccn1	i	i	i	362	i	i
CC1CC(=O)N(CC(=O)NC2CCCCC2)c2ccccc2S1 (configuration not stated)	i	i	i	i	i	nt
Cc1cc(NC(=O)CCC(=O)N(c2cccnc2)C(C(=O)NC2CCCC2)c2ccccc2)no1 (configuration not stated)	i	i	i	+	i	i
O=C(Nc1sc2c(c1C(=O)c1ccccc1)CCCC2)c1cccnc1	i	i	i	i	i	nt
O=C(COC(=O)c1ccccc1)NCc1cccs1	i	i	i	i	i	nt
Cn1cc(Br)c(C(=O)Nc2nccs2)n1	i	i	i	625.6	i	i
Cc1cccc(-n2c(=S)[nH]c3sc4c(c3c2=O)CCc2ccccc2-4)c1	i	i	i	nt	i	nt
O=C(Nc1cccnc1)c1ccccc1NS(=O)(=O)c1ccc(F)cc1	i	i	i	i	i	nt
O=C(COc1ncnc2c(Cl)cc(Cl)cc12)NCCC1=CCCCC1	i	i	i	420	i	i
COc1ccccc1/C=C1\SC(=S)N(CCC(=O)Nc2nnc(C)s2)C1=O	i	i	i	i	i	nt
SMILES	FAS TE block	Calb FLC	NadD block	Mot1-301 SUMO	ATG4B inhibitor	Yeast Mot1 SUMO
N#Cc1ccc2[nH]c(CO)c(-c3ccccc3)c2c1	i	i	i	+	i	i
Cc1nc(/N=C(\N)NC(=O)c2ccccc2)nc2ccccc12	i	i	i	i	i	nt
Cc1ccc(CNC(=O)c2ccc(N3CCC4(CC3)CC(c3ccccc3)=NO4)c(NC(=O)c3cccc(C)c3)c2)cc1	i	i	i	947.3	i	i
COc1cc(NC(=O)c2ccccc2F)c(OC)cc1NC(=O)CN1CCCCC1	i	i	i	552.2	i	i
O=C1CCCN1CCC1CCN(C2CC(=O)N(c3ccc(Cl)cc3)C2=O)CC1 (configuration not stated)	i	?	i	503.3	i	i
CC(C)(C)C(=O)c1c(N)[nH]c(C(=O)c2ccccc2)c1-c1ccc(Cl)cc1Cl	i	nt	i	nt	nt	nt
Brc1ccsc1/C=N/Nc1ccccc1	i	i	i	i	i	nt
CCOC(=O)c1cc2sc(C)cc2n1CC(=O)Nc1ccc2c(c1)OCCO2	i	i	i	784.4	i	i
Cn1c2ccccc2c2ccc3c(c21)C(=O)C=CC3=O	i	nt	i	nt	i	nt
CCc1ccc2cc3c(cc2n1)C(=O)c1ccccc1-3	i	nt	i	nt	nt	nt
COc1ccc(-c2noc(CSc3nc(-c4ccccc4)cc(=O)[nH]3)n2)cc1OC	i	i	i	493.0	i	i
O=C(c1ccc(Br)cc1)N1CCC(C(=O)N2CCN(Cc3ccccc3)CC2)CC1	i	i	i	i	i	nt
Cc1ccc(C(=O)OCC(=O)NCCc2ccccc2)cc1C	i	nt	i	i	i	nt
COC(=O)[C@@H](NC(=O)Nc1ccc(S(N)(=O)=O)cc1)C(C)C	i	i	i	373	i	i
CCNC(=O)C1(C)CCN(C(=O)c2c(F)ccc(C)c2F)C1 (configuration not stated)	i	nt	i	nt	nt	nt
CC(C)N=C(NS(=O)(=O)NC(=O)c1ccccc1)c1ccccc1	i	i	i	456.2	i	i
CNc1csc(C)c(C)c1=O	i	?	i	447.8	i	i
COc1cccc(CNc2ccc(F)c(Cl)c2)c1OC	i	i	i	i	i	nt
Cc1cccc(CN2CCC(Oc3ccc(C(=O)N4CCCCC4)cc3)CC2)c1	i	i	i	i	i	nt
O=C(CSc1nc2ccccc2c(=O)n1-c1ccccc1Cl)NC1CCS(=O)(=O)C1 (configuration not stated)	i	nt	i	i	i	nt
Cc1ccc(Cl)cc1N1CCN(C(=O)Cn2ccc3ccccc3c2=O)CC1	i	i	i	i	i	nt
O=C1CCCN1C(=O)CSc1nnnn1-c1cccc(F)c1	i	nt	i	i	i	nt
CN(C(=O)COC(=O)c1cc2ccccc2cc1O)c1c(N)n(Cc2ccccc2)c(=O)[nH]c1=O	i	nt	i	427	i	i
COc1ccc2cc(C#N)c(Nc3cccc(F)c3)nc2c1	i	i	i	572	i	i
Cc1ccccc1NC(=O)CSCC(=O)Nc1ccccc1C	i	i	i	i	i	nt
SMILES	FAS TE block	Calb FLC	NadD block	Mot1-301 SUMO	ATG4B inhibitor	Yeast Mot1 SUMO
Cc1cccc(C)c1NC(=O)CN(C)C(=O)c1ccc2nc[nH]c2c1	i	i	i	i	i	nt
Nc1cc(=O)[nH]c(=O)n1CCc1ccccc1	i	i	i	541.9	i	i
CC(C)CCOCc1nc2sc3c(c2c(=O)[nH]1)CCC(C)C3 (configuration not stated)	i	i	i	593.2	i	i
CCOC(=O)C1ON2CCCCC2C1(O)C(F)(F)F (configuration not stated)	i	i	i	528	i	i
O=[N+]([O-])c1ccc(NN=C(Oc2ccccc2)c2ccc([N+](=O)[O-])cc2)cc1	i	nt	i	nt	nt	nt
CCOc1cc(C(N)=O)cc(OCC)c1OCC	i	i	i	i	i	nt
COc1ccc(/C=N\NC(=O)c2cc(OCC(F)(F)F)ccc2OCC(F)(F)F)cc1	i	i	i	797.3	i	i
CCOc1c(Cl)cc(CNCC(O)c2ccccc2)cc1OC (configuration not stated)	i	i	i	614	i	i

Screens deposited in PubChem BioAssay by several laboratories.
